# In all, about 5,500 compounds went through this assay and about 2,000 (36%) were called active. Not shown: some 18% with an inconclusive outcome. Cut-off read from the data, not from the text of the source: active = normalized growth mostly below about 0.91 (no sharp cut-off); inconclusive = no clear call, values can overlap the other calls; inactive = mostly above about 0.92. The list shows a part of the results.
# Test: chemical genetic growth profiling, strain panel (AID 1159580);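 note: tested at 20 µM; growth read once vehicle control cultures reached saturation at 30 °C; 1 = growth at the plate median or of vehicle wells; lower values mean less growth of the strain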
# Conditions: growth OD
smiles,measurement,setting,value
O=C(O)c1ccccc1-c1c2cc(Br)c(=O)cc-2oc2[c]([Hg])c(O)c(Br)cc12,normalized growth,"S. cerevisiae deletion strains, locus YKL009W, strain mrt4, hits give low values",0.924 (inactive)
same,normalized growth,"S. cerevisiae deletion strains, locus YKL068W, hits give low values",0.565 (active)
same,normalized growth,"S. cerevisiae deletion strains, locus YKL085W, strain MDH1 (second series), hits give low values",0.0686 (active)
same,normalized growth,"S. cerevisiae deletion strains, locus YKL085W, strain MDH1, hits give low values",0.0686 (active)
same,normalized growth,"S. cerevisiae deletion strains, locus YKL160W, strain elf1, hits give low values",0.0872 (active)
same,normalized growth,"S. cerevisiae deletion strains, locus YKL190W, strain CNB1, hits give low values",0.575 (active)
same,normalized growth,"S. cerevisiae deletion strains, locus YKR001C, strain vps1, hits give low values",0.101 (active)
same,normalized growth,"S. cerevisiae deletion strains, locus YKR026C, strain gcn3, hits give low values",1.05 (inactive)
same,normalized growth,"S. cerevisiae deletion strains, locus YKR091W, strain srl3, hits give low values",1.04 (inactive)
same,normalized growth,"S. cerevisiae deletion strains, locus YLL001W, strain dnm1, hits give low values",1.03 (inactive)
same,normalized growth,"S. cerevisiae deletion strains, locus YLL026W, hits give low values",1.04 (inactive)
same,normalized growth,"S. cerevisiae deletion strains, locus YLL041C, strain sdh2, hits give low values",1.02 (inactive)
same,normalized growth,"S. cerevisiae deletion strains, locus YLR027C, strain aat2, hits give low values",1.04 (inactive)
same,normalized growth,"S. cerevisiae deletion strains, locus YLR039C, strain RIC1, hits give low values",0.949 (inactive)
same,normalized growth,"S. cerevisiae deletion strains, locus YLR058C, strain SHM2, hits give low values",0.992 (inactive)
same,normalized growth,"S. cerevisiae deletion strains, locus YLR102C, strain apc9, hits give low values",0.081 (active)
same,normalized growth,"S. cerevisiae deletion strains, locus YLR113W, strain HOG1, hits give low values",0.485 (active)
same,normalized growth,"S. cerevisiae deletion strains, locus YLR221C, strain rsa3, hits give low values",1 (inactive)
same,normalized growth,"S. cerevisiae deletion strains, locus YLR258W, strain gsy2, hits give low values",1.04 (inactive)
same,normalized growth,"S. cerevisiae deletion strains, locus YLR262C, strain YPT6 (second series), hits give low values",1.09 (inactive)
same,normalized growth,"S. cerevisiae deletion strains, locus YLR262C, strain YPT6, hits give low values",0.68 (inactive)
same,normalized growth,"S. cerevisiae deletion strains, locus YLR268W, strain sec22, hits give low values",0.106 (active)
same,normalized growth,"S. cerevisiae deletion strains, locus YLR320W, strain mms22, hits give low values",1.02 (inactive)
same,normalized growth,"S. cerevisiae deletion strains, locus YLR330W, strain CHS5, hits give low values",0.0829 (active)
same,normalized growth,"S. cerevisiae deletion strains, locus YLR342W, strain FKS1 (second series), hits give low values",0.132 (active)
same,normalized growth,"S. cerevisiae deletion strains, locus YLR342W, strain FKS1, hits give low values",1.02 (inactive)
same,normalized growth,"S. cerevisiae deletion strains, locus YLR357W, strain rsc2, hits give low values",1 (inactive)
same,normalized growth,"S. cerevisiae deletion strains, locus YLR370C, strain arc18, hits give low values",1.04 (inactive)
same,normalized growth,"S. cerevisiae deletion strains, locus YLR371W, strain rom2, hits give low values",0.0749 (active)
same,normalized growth,"S. cerevisiae deletion strains, locus YLR384C, strain iki3, hits give low values",1.02 (inactive)
same,normalized growth,"S. cerevisiae deletion strains, locus YLR418C, strain cdc73, hits give low values",0.166 (active)
same,normalized growth,"S. cerevisiae deletion strains, locus YML016C, strain PPZ1, hits give low values",0.0683 (active)
same,normalized growth,"S. cerevisiae deletion strains, locus YML032C, strain rad52, hits give low values",0.99 (inactive)
same,normalized growth,"S. cerevisiae deletion strains, locus YML120C, strain ndi1, hits give low values",1.03 (inactive)
same,normalized growth,"S. cerevisiae deletion strains, locus YML124C, strain tub3, hits give low values",0.779 (active)
same,normalized growth,"S. cerevisiae deletion strains, locus YMR058W, strain fet3, hits give low values",1.02 (inactive)
same,normalized growth,"S. cerevisiae deletion strains, locus YMR078C, strain ctf18, hits give low values",0.484 (active)
same,normalized growth,"S. cerevisiae deletion strains, locus YMR125W, strain sto1, hits give low values",1.02 (inactive)
same,normalized growth,"S. cerevisiae deletion strains, locus YMR129W, hits give low values",1.04 (inactive)
same,normalized growth,"S. cerevisiae deletion strains, locus YMR205C, strain PFK2, hits give low values",1.09 (inactive)
same,normalized growth,"S. cerevisiae deletion strains, locus YMR223W, strain ubp8, hits give low values",0.0739 (active)
same,normalized growth,"S. cerevisiae deletion strains, locus YMR231W, strain pep5, hits give low values",1.03 (inactive)
same,normalized growth,"S. cerevisiae deletion strains, locus YMR263W, strain SAP30, hits give low values",0.943 (inactive)
same,normalized growth,"S. cerevisiae deletion strains, locus YMR307W, strain GAS1, hits give low values",0.228 (active)
same,normalized growth,"S. cerevisiae deletion strains, locus YNL067W, strain RPL9B, hits give low values",0.814 (active)
same,normalized growth,"S. cerevisiae deletion strains, locus YNL071W, strain lat1, hits give low values",1.01 (inactive)
same,normalized growth,"S. cerevisiae deletion strains, locus YNL128W, strain TEP1, hits give low values",0.196 (active)
same,normalized growth,"S. cerevisiae deletion strains, locus YNL153C, strain GIM3, hits give low values",0.89 (inactive)
same,normalized growth,"S. cerevisiae deletion strains, locus YNL183C, strain NPR1, hits give low values",0.513 (active)
same,normalized growth,"S. cerevisiae deletion strains, locus YNL209W, strain ssb2, hits give low values",1.03 (inactive)
same,normalized growth,"S. cerevisiae deletion strains, locus YNL233W, strain BNI4, hits give low values",0.104 (active)
same,normalized growth,"S. cerevisiae deletion strains, locus YNL248C, strain rpa49, hits give low values",1.02 (inactive)
same,normalized growth,"S. cerevisiae deletion strains, locus YNL250W, strain rad50, hits give low values",0.0998 (active)
same,normalized growth,"S. cerevisiae deletion strains, locus YNL271C, strain bni1, hits give low values",0.0638 (active)
same,normalized growth,"S. cerevisiae deletion strains, locus YNL298W, strain CLA4, hits give low values",0.062 (active)
same,normalized growth,"S. cerevisiae deletion strains, locus YNL307C, strain MCK1, hits give low values",0.072 (active)
same,normalized growth,"S. cerevisiae deletion strains, locus YNL322C, strain KRE1 (second series), hits give low values",1.05 (inactive)
same,normalized growth,"S. cerevisiae deletion strains, locus YNL322C, strain KRE1, hits give low values",0.914 (active)
same,normalized growth,"S. cerevisiae deletion strains, locus YNR049C, strain mso1, hits give low values",1.02 (inactive)
same,normalized growth,"S. cerevisiae deletion strains, locus YNR052C, strain pop2, hits give low values",0.937 (inactive)
same,normalized growth,"S. cerevisiae deletion strains, locus YOL006C, strain TOP1, hits give low values",0.153 (active)
same,normalized growth,"S. cerevisiae deletion strains, locus YOL012C, strain htz1",0.228 (inactive)
same,normalized growth,"S. cerevisiae deletion strains, locus YOL147C, strain pex11, hits give low values",0.995 (inactive)
same,normalized growth,"S. cerevisiae deletion strains, locus YOR001W, strain rrp6, hits give low values",1.04 (inactive)
same,normalized growth,"S. cerevisiae deletion strains, locus YOR061W, strain CKA2, hits give low values",0.155 (active)
same,normalized growth,"S. cerevisiae deletion strains, locus YOR069W, strain VPS5, hits give low values",0.494 (active)
same,normalized growth,"S. cerevisiae deletion strains, locus YOR070C, strain gyp1, hits give low values",1.02 (inactive)
same,normalized growth,"S. cerevisiae deletion strains, locus YOR080W, strain dia2, hits give low values",1.02 (inactive)
same,normalized growth,"S. cerevisiae deletion strains, locus YOR083W, strain WHI5, hits give low values",1.03 (inactive)
same,normalized growth,"S. cerevisiae deletion strains, locus YOR106W, strain vam3, hits give low values",0.952 (inactive)
same,normalized growth,"S. cerevisiae deletion strains, locus YOR136W, strain idh2, hits give low values",0.0743 (active)
same,normalized growth,"S. cerevisiae deletion strains, locus YOR144C, strain elg1, hits give low values",1.02 (inactive)
same,normalized growth,"S. cerevisiae deletion strains, locus YOR184W, strain ser1, hits give low values",0.143 (active)
same,normalized growth,"S. cerevisiae deletion strains, locus YOR231W, strain MKK1, hits give low values",0.345 (active)
same,normalized growth,"S. cerevisiae deletion strains, locus YOR265W, strain rbl2, hits give low values",1.04 (inactive)
same,normalized growth,"S. cerevisiae deletion strains, locus YOR270C, strain vph1, hits give low values",1.31 [resistant] (active)
same,normalized growth,"S. cerevisiae deletion strains, locus YOR290C, strain snf2, hits give low values",1.07 (inactive)
same,normalized growth,"S. cerevisiae deletion strains, locus YOR316C, strain cot1, hits give low values",0.0634 (active)
same,normalized growth,"S. cerevisiae deletion strains, locus YPL051W, strain arl3, hits give low values",1 (inactive)
same,normalized growth,"S. cerevisiae deletion strains, locus YPL055C, strain LGE1, hits give low values",0.226 (active)
same,normalized growth,"S. cerevisiae deletion strains, locus YPL078C, strain atp4, hits give low values",1.04 (inactive)
same,normalized growth,"S. cerevisiae deletion strains, locus YPL106C, strain sse1, hits give low values",0.909 (inactive)
same,normalized growth,"S. cerevisiae deletion strains, locus YPL240C, strain hsp82, hits give low values",1.03 (inactive)
same,normalized growth,"S. cerevisiae deletion strains, locus YPL241C, strain CIN2, hits give low values",0.987 (inactive)
same,normalized growth,"S. cerevisiae deletion strains, locus YPL256C, strain CLN2, hits give low values",0.487 (active)
same,normalized growth,"S. cerevisiae deletion strains, locus YPR119W, strain clb2, hits give low values",0.0719 (active)
same,normalized growth,"S. cerevisiae deletion strains, locus YPR141C, strain kar3, hits give low values",0.254 (active)
same,normalized growth,"S. cerevisiae deletion strains, locus YPR163C, strain tif3, hits give low values",0.0765 (active)
same,normalized growth,"S. cerevisiae deletion strains, locus YPR167C, strain met16, hits give low values",0.0655 (active)
same,normalized growth,"S. cerevisiae deletion strains, strain wtn01, hits give low values",0.062 (active)
same,normalized growth,"S. cerevisiae strains, strain wild type, hits give low values",0.196 (active)

# Reference: PubChem BioAssay AID1159580 (chemical genetic matrix, 2015)
